Reference: PubChem BioAssay (NCI)
This is part of a sample that, as a whole, favours compounds with a hit. Of some 83,000 tested, about 20% had one in any assay.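 48-hour exposure, single concentration, 96-well plates; percent growth endpoint where 0 means no net growth. Active: below 10.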 Values without a mark were called inactive. Activity calls are given as the source filed them.

Key:
Experiment in all cases: NCI-60 one-dose screen, 48 h (100 = growth as untreated, 0 = no growth, -100 = all killed)
Details in all cases: 10 µM unless noted
DU-145 prostate = tested on: DU-145 prostate
K-562 leukemia = tested on: K-562 leukemia
MALME-3M melanoma = tested on: MALME-3M melanoma
MDA-MB-231 breast = tested on: MDA-MB-231 breast
RXF 393 renal = tested on: RXF 393 renal
SF-268 CNS = tested on: SF-268 CNS
SF-295 CNS = tested on: SF-295 CNS
SF-539 CNS = tested on: SF-539 CNS
UACC-257 melanoma = tested on: UACC-257 melanoma
M14 melanoma = tested on: M14 melanoma

Row | Compound | growth (DU-145 prostate) | growth (K-562 leukemia) | growth (MALME-3M melanoma) | growth (MDA-MB-231 breast) | growth (RXF 393 renal) | growth (SF-268 CNS) | growth (SF-295 CNS) | growth (SF-539 CNS) | growth (UACC-257 melanoma) | growth (M14 melanoma)
1 | C#CCOc1cccc(-c2ncnc3cc(NC(=O)C=C)ccc23)c1 | 15.6% | 24.2% | 60.5% | 15.8% | 30.8% | 49.6% | 43.2% | 8.33% (active) | 62.5% | 45.6%
2 | O=C(CN1CCN(c2cc3c(cc2F)c(=O)c(C(=O)O)cn3C2CC2)CC1)N/N=C/c1ccco1 | 106% | 95% | 92.2% | 98.7% | 112% | 93.8% | 100% | 93.2% | 93.9% | 96.6%
3 | CCOC(=O)c1nn(CC(O)c2ccccc2)c(NC(=O)Nc2cccc(F)c2)c1C (centres undefined) | 94.4% | 92.4% | 100% | 90% | 107% | 95.4% | 92.2% | 102% | 86.8% | 103%
4 | O=C(O)c1cn(C2CC2)c2cc(N3CCN(C(=O)Nc4nc(-c5ccc(Br)cc5)cs4)CC3)c(F)cc2c1=O | 17% | 18% | 29.3% | 28.9% | 25.2% | 24.2% | 19.5% | 23.6% | 3.57% (active) | 23.7%
5 | CS(=O)(=O)c1nnc(-c2ccccc2)s1 | 88% | 78.4% | 88.1% | 101% | 110% | 94.8% | 106% | 106% | 91% | 74%
6 | C=C(CNCCc1ccc(O)cc1)[C@@H]1CC[C@]2(CO)CC[C@]3(C)[C@H](CC[C@@H]4[C@@]5(C)CCC(=O)C(C)(C)[C@@H]5CC[C@]43C)[C@@H]12 | 43.2% | -26.3% (active) | -57.3% (active) | 1.97% (active) | 26% | 45.9% | 84.2% | 78.8% | -12.8% (active) | -76.3% (active)
7 | COc1ccc(Nc2ncccc2/C=C/C(=O)c2cc(OC)c(OC)c(OC)c2)cc1 | 6.98% (active) | -26.3% (active) | -5.45% (active) | 17.3% | -61% (active) | -33.2% (active) | 17% | -51.1% (active) | -89.7% (active) | -53.4% (active)
8 | COc1ccc(/C=C/C(=O)c2cc3c(N)c(C(=O)Nc4cccc(Cl)c4C)sc3nc2C)cc1 | 7.29% (active) | 13% | 45.8% | -12.3% (active) | -17.3% (active) | 11.7% | 13.1% | -40.6% (active) | 63% | -6.38% (active)
9 | CN1CCN(C(=S)SCCCCOc2cc(=O)oc3ccccc23)CC1 | 90.6% | 64.3% | 93.3% | 89.1% | 99.5% | 87.7% | 77.7% | 98.9% | 85% | 103%
10 | Cc1ccc2c(=O)cc(C(=O)Nc3sc4c(c3C(=O)NCc3cccnc3)CCCC4)oc2c1C | 103% | 96.4% | 99.9% | 96.9% | 116% | 93.2% | 102% | 98.1% | 104% | 104%
11 | O=C1Nc2ccccc2/C1=C/c1cccn1C(=O)c1ccc(Cl)s1 | 66.8% | 36.8% | 104% | 50.9% | 81.1% | 39.4% | 88.8% | 62.4% | 79.5% | 82.2%
12 | O=C1NC(=O)/C(=C/c2c(-c3ccccc3)nc3sc(COc4ccccc4)nn23)S1 | 105% | 82.6% | 102% | 73.3% | 112% | 106% | 94.3% | 103% | 104% | 96.1%
13 | Nc1[nH]c(=S)nc2oc(-c3ccccc3)c(-c3ccccc3)c12 | 106% | 95.2% | 108% | 103% | 93% | 95.9% | 96.1% | 98.6% | 102% | 106%
14 | N#Cc1c(Nc2ccc(N3CCOCC3)cc2)nc(SCC(=O)c2ccc(Br)cc2)nc1-c1ccccc1 | 106% | 99.3% | 111% | 109% | 126% | 103% | 104% | 98.7% | 102% | 97.3%
15 | CC(C)CCN(CCC(C)C)CC(O)c1cc2c(c3ccccc13)CCCC2 (centres undefined) | 60.8% | 43.5% | 94.3% | 37.7% | 62.1% | 71.9% | 76.5% | 82.1% | 99.4% | 89.3%
16 | Cc1ccc(S(=O)(=O)OCCCOS(=O)(=O)c2ccc(C)cc2)cc1 | 95% | 65.9% | 100% | 110% | 107% | 101% | 107% | 122% | 81.1% | 98%
17 | O=C(Nc1cc(Cl)ccc1O)c1cccc(Nc2ccnc(C(F)(F)F)c2)c1 | 54.9% | 7.05% (active) | 53.1% | 34.1% | 65.8% | 55.2% | 2.92% (active) | 48.1% | 32.3% | 38.5%
18 | N#Cc1cccc(C2C3=C(COC3=O)N(CCO)c3cc4c(cc32)CCC4)c1 (centres undefined) | 3.87% (active) | 8.48% (active) | 48.2% | 32.4% | 35.5% | 30.4% | -7.01% (active) | -10.1% (active) | 69.4% | 2.59% (active)
19 | CC1CCN(C(=S)SCC(=O)NC(=O)c2ccccc2)CC1 | 107% | 97.1% | 95.5% | 117% | 136% | 100% | 105% | 99.2% | 102% | 109%
20 | Cc1ccc(/C=C/C(=O)c2ccc(-n3cc(CN4CCN(c5cc6c(cc5F)c(=O)c(C(=O)O)cn6C5CC5)CC4)nn3)cc2)cc1 | 96.3% | 86% | 96% | 75.5% | 70.9% | 71.5% | 86.9% | 73.6% | 101% | 87.4%
21 | COc1ccc(/C(C)=C(\c2ccc(Cl)cc2)c2ccc(OCCN3CCCCC3)cc2)cc1 | 78.8% | 3.68% (active) | 35.1% | 45.7% | 33.5% | 59.2% | 7.09% (active) | 43.9% | 1.77% (active) | –
22 | CCn1cc(CNc2ccc(C(=O)Nc3cc4cc(OC)c(OC)cc4c(C)n3)cc2)cn1 | 67.2% | 30.8% | 54.6% | 79.6% | 80.4% | 60.6% | 60.4% | 70.5% | 56.2% | 48.8%
23 | COc1ccc(C(=O)Cn2c(C(=O)c3ccc(OC)cc3)nc3ccccc32)cc1 | 54.6% | 7.61% (active) | 37.2% | 27.8% | 20.4% | 44.5% | 1.78% (active) | 19.4% | 48.5% | -2.49% (active)
24 | COc1ccc(C(=O)N2c3ccccc3Sc3ccccc32)c(C(F)(F)F)c1 | 14.2% | -7.9% (active) | 59.7% | 23.9% | 15.4% | 35.2% | 5.14% (active) | -10.1% (active) | 61.5% | 2.2% (active)
25 | COc1cc(/C=N/Nc2ccc(Br)cc2)cc(OC)c1OC | 63.1% | 9.82% (active) | 55.5% | 47.5% | 102% | 52.5% | 60.9% | 63.5% | 84.6% | 18.4%
26 | Cc1nc2c(=O)nc3s/c(=C\c4ccco4)c(=O)n3c2nc1C | 103% | 102% | 82.1% | 93.8% | 112% | 100% | 91.2% | 90.3% | 96.1% | 93.7%
27 | Cc1ccc(NC(=O)Cn2c(Br)nc3c2c(=O)n(C)c(=O)n3C)cc1 | 44.1% | 51.6% | -36% (active) | -19.2% (active) | -3.2% (active) | 56.1% | 0.92% (active) | 1.55% (active) | 62.2% | 43.1%
